# In the library only some 3.7% were active in any assay of this set; here they are far more common.
# PfHsp90 yeast 2 = growth inhibition of PfHsp90-expressing yeast, primary screen, antimalarial PfHsp90 inhibitor project, S. cerevisiae, BacTiter-Glo luminescence, single point, set 2; BacTiter-Glo ATP, 48 h; yeast lacking PDR1 and PDR3 efflux regulators; 310,000 tested, 0.32% active; inhibition, % at 9.4 µM;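 active means every replicate shows inhibition above about 80%, whatever the replicate mean, limit read from the data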
# tim23-1 inh = growth inhibitors of tim23-1 mutant yeast, primary screen, luminescence, uHTS; S. cerevisiae tim23-1 growth, BacTiter-Glo luminescence, 24 h; inhibition, % at 20 µM; 330,000 tested, 1.3% active;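 active means growth inhibition of the mutant yeast at or above 50%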;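 further: temperature-sensitive mutant grown at 25 °C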
# TIM10 inh = growth inhibitors of isogenic TIM10 control yeast, primary screen, counter-screen for tim10-1 yeast inhibitor project, luminescence, uHTS | 330,000 tested, 1.4% active | S. cerevisiae TIM10 strain growth, BacTiter-Glo luminescence, 24 h | AID 463195, 2010 | inhibition, % at 10 µM;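 active means inhibition of 40% or more at the single tested concentration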;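 further: wild-type TIM10 isogenic control strain grown at permissive 25 °C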
# NALP3 yeast inh = NALP3 inflammasome inhibitors in reconstituted yeast, primary screen, luminescence, uHTS. Yeast reconstituted NLRP3/ASC/caspase-1, beta-gal luminescence, 24 h. 330,000 tested, 0.39% active. inhibition, % at 10 µM;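 active means inhibition of 50% or more; inactive means inhibition below 50%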
# tim10-1 inh = growth inhibitors of tim10-1 mutant yeast, primary screen, luminescence, uHTS | AID 463190, 2010 | 330,000 tested, 2.2% active | inhibition, % at 20 µM | S. cerevisiae tim10-1 ts strain growth, BacTiter-Glo, 24 h;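 active means inhibition of at least 40%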;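 further: mutant grown at 25 °C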
# tim10-1 confirm = growth inhibitors of tim10-1 mutant yeast, confirmation, single concentration, luminescence, S. cerevisiae. shares compounds with tim10-1 inh. S. cerevisiae tim10-1 ts strain growth, BacTiter-Glo, 24 h. inhibition, % at 20 µM. 7,400 tested, 56% active. AID 463213, 2010;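 active means inhibition of yeast growth at or above a set limit in either of two repeat tests at 20 µM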;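 further: tim10-1 mutant grown at permissive 25 °C to find synthetic lethal compounds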
# tim10 confirm = growth inhibitors of wild-type TIM10 yeast, confirmation, counter-screen for tim10-1 synthetic lethality project, single concentration, luminescence, S. cerevisiae | shares compounds with TIM10 inh | S. cerevisiae tim10 strain growth, BacTiter-Glo luminescence, 24 h | inhibition, % at 10 µM | 4,600 tested, 63% active;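 active means inhibition of yeast growth at or above a set limit in either of two replicates at 10 µM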; further: this counterscreen used the strain with wild-type TIM10
# tim23-1 conf = tim23-1 mutant yeast growth inhibitors, confirmation, luminescence, single concentration; 4,400 tested, 83% active; shares compounds with tim23-1 inh; AID 463218, 2010; inhibition, % at 20 µM; S. cerevisiae tim23-1 growth, BacTiter-Glo luminescence, 24 h;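 active means inhibition above about 39% in either of two replicate wells at 20 µM, limit read from the data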;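 further: temperature-sensitive tim23-1 mutant grown at 25 °C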
# A number is an active result; - = inactive; . = not tested or not shown.
SMILES,PfHsp90 yeast 2,tim23-1 inh,TIM10 inh,NALP3 yeast inh,tim10-1 inh,tim10 confirm,others
CCC(C(=O)N1CCOCC1)n1nc(C)c2sc3ccccc3c2c1=O (stereo not drawn),-,-,-,-,-,.,
COc1ccc2cnn(-c3ccccc3C)c(=O)c2c1OC,-,-,-,-,-,.,
O=C(c1ccco1)N1CCN(CCCCOc2ccc(F)cc2)CC1,-,-,-,-,-,.,
CSc1nc(-c2ccco2)nn1C(=O)c1ccc(C)cc1,.,-,-,-,-,.,
CCn1c(C)c(C)c2cc(C(=O)Nc3cccc(Cl)c3)ccc21,-,52,41,-,-,51,tim23-1 conf=57
CN1C(=O)/C(=C/c2cc(N=Nc3ccccc3)ccc2O)SC1=S,-,55,-,-,51,.,tim10-1 confirm=41;tim23-1 conf=65
Cc1[nH]c2ccccc2c1C(=O)CN1CCCCC1C (stereo not drawn),-,-,-,-,-,.,
Cc1ccc(N=N/C(=C\O)C(=O)c2ccc(Cl)cc2)cc1,107,60,-,-,48,.,tim10-1 confirm=42;tim23-1 conf=63
Cc1ccc(-c2nc3cccnc3s2)cc1NS(=O)(=O)c1cccs1,-,58,-,-,43,.,tim10-1 confirm=32;tim23-1 conf=53
O=C(/C=C/c1ccccc1Cl)NCc1ccccc1,-,-,-,-,-,.,
Nc1nnc(-c2cc3ccccc3oc2=O)s1,-,-,-,-,-,.,
O=C(O)/C=C/c1ccc2ccccc2n1,-,-,-,-,-,.,
N/C(=N\OC(=O)c1cc(-c2ccccc2)nc2ccccc12)c1ccccn1,-,81,84,-,54,89,tim10-1 confirm=31;tim23-1 conf=63
C=CCNC(=O)/C(C#N)=C/c1ccccc1[N+](=O)[O-],-,55.7,49.6,-,45.7,-,tim10-1 confirm=47.8;tim23-1 conf=45.6
COc1ccc(/C=C2\COc3ccccc3C2=O)cc1OC,-,69.6,50.2,-,56.8,-,tim10-1 confirm=57.4;tim23-1 conf=58.0
C/C(N)=C(/C#N)C(=O)CSc1nc2cc(Cl)ccc2s1,.,54,44,-,50,37,tim10-1 confirm=46;tim23-1 conf=56
COc1ccc(/C(N)=N/OC(=O)c2cc(-c3ccccc3)nc3ccccc23)cc1,-,79,82,-,67,75,tim10-1 confirm=63;tim23-1 conf=76
CCn1c(O)c(/C=C2\C=NN=C2c2ccccc2)sc1=S,-,50,-,-,51,.,tim10-1 confirm=32;tim23-1 conf=54
COc1cccc(C(=O)O/N=C(\N)c2ccc([N+](=O)[O-])cc2)c1,-,-,-,-,-,.,
CC1CCN(C(=O)CSCC(=O)Nc2nc(-c3cccs3)cs2)CC1,-,54.3,-,-,42.9,.,tim10-1 confirm=-;tim23-1 conf=49.0
N#C/C(=C\c1cccc([N+](=O)[O-])c1)C(=O)NCC1CCCO1 (stereo not drawn),-,77.1,57.3,-,56.9,45.0,tim10-1 confirm=51.6;tim23-1 conf=71.6
CCn1c(Cc2cccc3ccccc23)nnc1SCC(=O)Nc1nccs1,-,-,-,-,-,.,
CCOc1ccc(C2Nc3cccc4cccc(c34)N2)cc1OC,-,-,-,-,-,.,
CCOc1cc(NC(=S)NCC(C)C)c(OCC)cc1NC(=O)c1cccs1,-,-,-,-,-,.,
CC(C)(Oc1ccc(Cl)cc1)C(=O)NCCN1C(=O)S/C(=C/c2cccnc2)C1=O,-,53,51,-,48,-,tim10-1 confirm=44;tim23-1 conf=48
SMILES,PfHsp90 yeast 2,tim23-1 inh,TIM10 inh,NALP3 yeast inh,tim10-1 inh,tim10 confirm,others
Cc1ccc(-c2nc(N)sc2C)cc1,-,-,-,-,-,.,
COc1cc(C2C=C(C34CC5CC(CC(C5)C3)C4)NC(=S)N2)cc(OC)c1OC (stereo not drawn),-,-,-,-,-,.,
O=C1/C(=C\c2ccncc2)CCc2ccccc21,-,72,60,-,65,62,tim10-1 confirm=62;tim23-1 conf=-
C=CCNC(=O)N1CCc2[nH]c3ccc(F)cc3c2C1,-,-,-,-,-,.,
Cc1cc(C)c2c(c1)/C(=C/C(=O)c1ccc(Br)s1)C(=O)N2,-,74,76,-,78,66,tim10-1 confirm=69;tim23-1 conf=70
O=S(=O)(Nc1ccc(S(=O)(=O)Nc2ccccc2)cc1)c1ccccc1,-,-,-,-,-,.,
N/C(CC(=O)Nc1ccc(F)c(Cl)c1)=N\OC(=O)c1cccs1,-,73,81,-,54,86,tim10-1 confirm=37;tim23-1 conf=83
COc1ccc(NC(=O)CCC(=O)N/N=C/c2ccc([N+](=O)[O-])s2)cc1,116.3,62.5,83.2,-,50.5,-,tim10-1 confirm=38.6;tim23-1 conf=62.1
COc1ccc(-c2cc(-c3cc(F)ccc3O)[nH]n2)cc1OC,.,-,-,-,-,.,tim10-1 confirm=-
O=S(=O)(c1ccc2nc(Nc3ccccc3)ccc2c1)N1CCCCC1,-,50.1,-,-,50.5,.,tim10-1 confirm=-;tim23-1 conf=42.4
Nc1ccc2c(c1)C(=O)C(=O)c1ccccc1-2,-,73.2,93.8,-,92.2,98.8,tim10-1 confirm=91.9;tim23-1 conf=68.8
C/C(=N\OC(=O)c1c(-c2ccccc2Cl)noc1C)c1ccncc1,.,-,-,-,-,.,
Cn1c(O)c(/C=C2\C=NN=C2c2ccccc2)sc1=S,-,65,42,-,57,42,tim10-1 confirm=42;tim23-1 conf=57
CCOC(=O)N/N=C\c1ccc(C)s1,-,-,-,-,-,.,
N#C/C(N=Nc1ccccc1O)=N\Nc1ccccc1O,-,82.4,-,-,65.3,.,tim10-1 confirm=60.3;tim23-1 conf=65.5
COc1ccc(N=Nc2c(C)[nH]c3ccccc23)cc1,-,89,-,-,43,.,tim10-1 confirm=40;tim23-1 conf=78
CCCOc1ccccc1/C=C(\C#N)C(=O)Nc1cccc(C)n1,-,56,-,-,49,.,tim10-1 confirm=45;tim23-1 conf=57
